Reference: PubChem BioAssay (EPA / NIEHS)
Where “and” joins values, the source holds several entries; their conditions need not be identical. Identical values can stand only once. Inconclusive results are not listed. More than one record can exist for a structure, and the calls need not agree. Calls of active or inactive are those of the source. How the source made its calls: active means hit-call score of the fitted dose curve at least 0.9, where 1 is the maximum; inconclusive means response in the unintended direction; inactive means score below 0.9.

How the values were obtained:
[1] = ATG_M_06_XSP2: Attagene TRANS-FACTORIAL Multi-Species (XSP2) HepG2 Assay for M06 Transcription Factor (Internal Marker) (AID 2283811);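 further: internal background marker reporter mRNA measured by RT-PCR and capillary electrophoresis; hits are increases in signal above the DMSO baseline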
Procedure, shortened: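 Cells of the human liver line HepG2 carried transfected reporter transcription units and were treated for 24 h. Induced reporter transcripts were detected by fluorescence after RT-PCR and capillary electrophoresis, with activity fitted in the gain direction against DMSO.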

[2] = tested on: turtle Estrogen Receptor (ERa), gene 101933533; assay: ATG_trERa_XSP2: Attagene TRANS-FACTORIAL Multi-Species (XSP2) HepG2 Assay for turtle Estrogen Receptor (ERa) (AID 2283812);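 further: actives raise reporter signal above DMSO so AC50 reflects agonist activity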
Procedure, shortened: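 Readout is reporter mRNA quantified by RT-PCR with capillary electrophoresis after 24 h compound exposure, increase relative to DMSO. Uses transiently transfected human HepG2 liver cells carrying a chimeric turtle ERa-Gal4 receptor driving GAL4-UAS reporters.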

[3] = molecular target: Estrogen receptor beta (Homo sapiens) (UniProt Q92731); assay: ATG_hERb_XSP2: Attagene TRANS-FACTORIAL Multi-Species (XSP2) HepG2 Assay for human Estrogen Receptor (ERb) (AID 2283813);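 further: actives raise reporter mRNA above DMSO so AC50 reflects agonist induction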
Sequence of Estrogen receptor beta (Homo sapiens) (Q92731 whole entry, looked up, the tested form may be a part): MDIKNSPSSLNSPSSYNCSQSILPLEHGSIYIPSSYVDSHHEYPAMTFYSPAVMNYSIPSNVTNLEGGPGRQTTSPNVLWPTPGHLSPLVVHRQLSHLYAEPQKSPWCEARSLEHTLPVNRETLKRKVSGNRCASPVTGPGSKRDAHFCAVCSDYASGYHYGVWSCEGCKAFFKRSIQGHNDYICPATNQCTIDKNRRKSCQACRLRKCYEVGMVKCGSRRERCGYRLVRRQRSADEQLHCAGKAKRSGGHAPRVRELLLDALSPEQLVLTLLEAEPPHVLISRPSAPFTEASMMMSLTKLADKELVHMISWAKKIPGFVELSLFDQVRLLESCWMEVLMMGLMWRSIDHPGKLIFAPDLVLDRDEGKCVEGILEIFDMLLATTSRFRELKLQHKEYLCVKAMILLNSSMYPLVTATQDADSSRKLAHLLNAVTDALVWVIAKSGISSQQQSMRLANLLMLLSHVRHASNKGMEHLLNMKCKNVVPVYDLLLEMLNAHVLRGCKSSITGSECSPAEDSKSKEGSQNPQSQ
Procedure, shortened: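 Transient TRANS reporter system in HepG2: after 24 h of chemical, RNA is reverse-transcribed, reporter cDNA amplified, FAM-labelled and sized by capillary electrophoresis. Induction of the human ERb-Gal4 reporter is measured relative to DMSO.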

[4] = molecular target: GAL4 Transcription Factor (Internal Marker), GAL4 (gene 855828) (UniProt P04386); assay: ATG_GAL4_XSP2: Attagene TRANS-FACTORIAL Multi-Species (XSP2) HepG2 Assay for GAL4 Transcription Factor (Internal Marker) (AID 2283814);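 further: GAL4 reporter mRNA background control in MRTU transfected cells not a receptor target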
Sequence of GAL4 Transcription Factor (Internal Marker), GAL4 (gene 855828) (P04386 whole entry, looked up, the tested form may be a part): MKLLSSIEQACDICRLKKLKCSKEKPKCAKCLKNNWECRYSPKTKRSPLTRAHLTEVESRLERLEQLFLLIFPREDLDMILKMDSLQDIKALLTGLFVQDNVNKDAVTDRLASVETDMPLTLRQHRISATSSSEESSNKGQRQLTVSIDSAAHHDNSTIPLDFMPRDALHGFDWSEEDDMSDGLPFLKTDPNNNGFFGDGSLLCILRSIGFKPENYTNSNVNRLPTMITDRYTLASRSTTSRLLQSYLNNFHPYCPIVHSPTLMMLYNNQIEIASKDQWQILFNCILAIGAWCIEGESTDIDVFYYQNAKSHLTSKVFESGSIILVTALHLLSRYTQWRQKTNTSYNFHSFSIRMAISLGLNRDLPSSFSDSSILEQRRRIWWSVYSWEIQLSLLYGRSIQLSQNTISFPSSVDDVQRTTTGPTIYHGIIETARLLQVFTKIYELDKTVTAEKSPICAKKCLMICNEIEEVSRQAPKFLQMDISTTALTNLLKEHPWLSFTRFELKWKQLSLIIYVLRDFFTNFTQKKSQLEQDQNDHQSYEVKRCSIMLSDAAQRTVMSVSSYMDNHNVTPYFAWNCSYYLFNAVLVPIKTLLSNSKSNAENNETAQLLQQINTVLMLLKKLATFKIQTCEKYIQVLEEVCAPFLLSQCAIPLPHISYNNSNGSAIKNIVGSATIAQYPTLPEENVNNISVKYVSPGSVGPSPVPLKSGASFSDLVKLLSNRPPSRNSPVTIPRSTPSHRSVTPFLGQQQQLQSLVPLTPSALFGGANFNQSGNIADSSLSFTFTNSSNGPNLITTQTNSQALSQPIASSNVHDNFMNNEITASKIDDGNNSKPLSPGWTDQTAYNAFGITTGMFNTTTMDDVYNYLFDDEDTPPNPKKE
Procedure, shortened: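 Background-control readout: gain-of-signal fitted against DMSO. After 24 h exposure of transfected HepG2 (MRTU, GAL4-UAS reporters; 3 nM 6-alpha-fluorotestosterone, 1.5 nM norgestrel present), transcripts quantified by RT-PCR and capillary electrophoresis fluorescence.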

[5] = molecular target: zebrafish Estrogen Receptor (ER1), esr1 (gene 259252) (UniProt P57717); assay: ATG_zfER1_XSP2: Attagene TRANS-FACTORIAL Multi-Species (XSP2) HepG2 Assay for zebrafish Estrogen Receptor (ER1) (AID 2283816)
Sequence of zebrafish Estrogen Receptor (ER1), esr1 (gene 259252) (P57717 whole entry, looked up, the tested form may be a part): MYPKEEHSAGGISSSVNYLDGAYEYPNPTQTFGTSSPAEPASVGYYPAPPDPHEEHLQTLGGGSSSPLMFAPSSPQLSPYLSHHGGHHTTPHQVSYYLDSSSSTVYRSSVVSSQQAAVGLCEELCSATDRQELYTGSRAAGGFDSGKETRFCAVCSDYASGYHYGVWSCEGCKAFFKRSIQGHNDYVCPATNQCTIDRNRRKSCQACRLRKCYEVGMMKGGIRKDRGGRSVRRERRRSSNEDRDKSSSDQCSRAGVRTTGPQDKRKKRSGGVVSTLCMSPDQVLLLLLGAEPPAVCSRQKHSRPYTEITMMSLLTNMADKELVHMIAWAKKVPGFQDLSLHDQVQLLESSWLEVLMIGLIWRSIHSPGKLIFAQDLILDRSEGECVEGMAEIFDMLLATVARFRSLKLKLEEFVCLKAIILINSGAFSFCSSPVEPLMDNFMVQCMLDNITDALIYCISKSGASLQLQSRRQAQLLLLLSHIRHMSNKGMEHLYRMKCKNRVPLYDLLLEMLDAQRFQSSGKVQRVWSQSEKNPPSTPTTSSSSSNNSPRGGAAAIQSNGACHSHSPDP
Procedure, shortened: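 After 24 h compound exposure, RNA from transfected HepG2 cells was reverse-transcribed and reporter transcripts resolved by capillary electrophoresis. The TRANS format reads exogenous zebrafish ER1-Gal4 chimera activity on GAL4-UAS elements; gain of signal against DMSO.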

[6] = molecular target: chicken Estrogen Receptor (ERa), ESR1 (gene 396099) (UniProt P06212); assay: ATG_chERa_XSP2: Attagene TRANS-FACTORIAL Multi-Species (XSP2) HepG2 Assay for chicken Estrogen Receptor (ERa) (AID 2283817);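 further: actives raise reporter signal above DMSO so AC50 reflects ER activation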
Sequence of chicken Estrogen Receptor (ERa), ESR1 (gene 396099) (P06212 whole entry, looked up, the tested form may be a part): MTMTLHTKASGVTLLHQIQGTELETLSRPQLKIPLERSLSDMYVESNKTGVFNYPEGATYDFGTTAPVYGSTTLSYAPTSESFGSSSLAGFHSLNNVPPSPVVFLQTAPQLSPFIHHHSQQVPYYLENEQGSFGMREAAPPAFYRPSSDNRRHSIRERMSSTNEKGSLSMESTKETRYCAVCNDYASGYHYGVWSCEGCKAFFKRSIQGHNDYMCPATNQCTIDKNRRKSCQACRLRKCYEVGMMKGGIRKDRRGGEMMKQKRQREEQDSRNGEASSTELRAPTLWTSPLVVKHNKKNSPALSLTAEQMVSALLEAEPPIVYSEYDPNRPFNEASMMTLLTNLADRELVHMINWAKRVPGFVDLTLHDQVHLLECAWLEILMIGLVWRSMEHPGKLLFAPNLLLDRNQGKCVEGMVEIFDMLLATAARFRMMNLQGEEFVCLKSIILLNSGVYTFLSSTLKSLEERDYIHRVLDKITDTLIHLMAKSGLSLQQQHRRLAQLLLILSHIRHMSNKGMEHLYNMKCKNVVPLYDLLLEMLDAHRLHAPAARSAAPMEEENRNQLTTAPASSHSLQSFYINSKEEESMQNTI
Procedure, shortened: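 Exogenous chicken ERa-Gal4 chimera activity was assessed in transfected human liver HepG2 cells after 24 h of treatment. Induced reporter mRNA was quantified fluorescently by capillary electrophoresis, with DMSO as baseline.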

[7] = tested on: zebrafish Estrogen Receptor (ER2a), gene 317734; assay: ATG_zfER2a_XSP2: Attagene TRANS-FACTORIAL Multi-Species (XSP2) HepG2 Assay for zebrafish Estrogen Receptor (ER2a) (AID 2283818);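 further: hits raise reporter mRNA so AC50 reflects activation of zebrafish ER2a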
Procedure, shortened: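 Multiplexed trans-reporter readout: RT-PCR then capillary electrophoresis of reporter transcripts after 24 h compound treatment. Human HepG2 carries transfected zebrafish ER2a-Gal4 chimera; 3 nM 6-alpha-fluorotestosterone plus 1.5 nM norgestrel present. Induction scored against DMSO.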

[8] = tested on: frog Estrogen Receptor (ER), gene 398734; assay: ATG_frER1_XSP2: Attagene TRANS-FACTORIAL Multi-Species (XSP2) HepG2 Assay for frog Estrogen Receptor (ER) (AID 2283821);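 further: hits raise reporter mRNA above DMSO baseline so potency means agonist or activator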
Procedure, shortened: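 Gain-of-signal mRNA reporter assay, HepG2 human liver cells, 24 h dosing; transcripts read by fluorescent RT-PCR fragment analysis, DMSO as negative control.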

[9] = ATG_M_32_XSP2: Attagene TRANS-FACTORIAL Multi-Species (XSP2) HepG2 Assay for M19 Transcription Factor (Internal Marker) (AID 2283826)
Procedure, shortened: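 HepG2 cells transiently transfected with GAL4-UAS reporter transcription units, dosed with compound for 24 h in presence of 3 nM 6-alpha-fluorotestosterone and 1.5 nM norgestrel; reporter mRNA quantified by RT-PCR, FAM labelling, HpaI digestion and capillary electrophoresis.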

[10] = molecular target: Estrogen receptor (Homo sapiens) (UniProt P03372); assay: ATG_hERa_XSP2: Attagene TRANS-FACTORIAL Multi-Species (XSP2) HepG2 Assay for human Estrogen Receptor (ERa) (AID 2283827)
Sequence of Estrogen receptor (Homo sapiens) (P03372 whole entry, looked up, the tested form may be a part): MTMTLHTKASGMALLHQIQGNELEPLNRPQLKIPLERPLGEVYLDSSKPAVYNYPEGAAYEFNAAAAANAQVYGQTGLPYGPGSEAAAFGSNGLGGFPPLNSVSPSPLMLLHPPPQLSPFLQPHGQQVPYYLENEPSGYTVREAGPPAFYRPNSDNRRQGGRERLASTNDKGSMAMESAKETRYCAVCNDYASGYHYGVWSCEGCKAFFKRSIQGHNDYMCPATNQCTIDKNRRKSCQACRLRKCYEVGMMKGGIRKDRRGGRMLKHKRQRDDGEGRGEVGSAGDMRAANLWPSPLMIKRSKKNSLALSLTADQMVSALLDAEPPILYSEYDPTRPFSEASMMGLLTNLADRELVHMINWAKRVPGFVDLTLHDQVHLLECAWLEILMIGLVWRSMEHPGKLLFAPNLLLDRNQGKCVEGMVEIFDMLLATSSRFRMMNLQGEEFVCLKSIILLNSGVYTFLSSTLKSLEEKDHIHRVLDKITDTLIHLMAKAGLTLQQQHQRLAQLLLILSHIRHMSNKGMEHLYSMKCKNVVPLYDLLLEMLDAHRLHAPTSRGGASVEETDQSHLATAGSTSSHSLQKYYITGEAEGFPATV
Procedure, shortened: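 Trans-activation of exogenous human ERa-Gal4 chimera read in HepG2 as reporter transcript after 24 h exposure; medium included 3 nM 6-alpha-fluorotestosterone and 1.5 nM norgestrel. Quantified by RT-PCR with capillary electrophoresis, positive-direction fitting against DMSO.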

[11] = tested on: frog Estrogen Receptor (ER2), gene 100174814; assay: ATG_frER2_XSP2: Attagene TRANS-FACTORIAL Multi-Species (XSP2) HepG2 Assay for frog Estrogen Receptor (ER2) (AID 2283828)
Procedure, shortened: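 Induction of reporter mRNA, baseline set by DMSO, is the endpoint. The panel was run in transfected HepG2 cells over 24 h, with 3 nM 6-alpha-fluorotestosterone and 1.5 nM norgestrel present to stimulate androgen receptor.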

[12] = molecular target: Peroxisome proliferator-activated receptor gamma (Homo sapiens) (UniProt P37231); assay: ATG_hPPARg_XSP2: Attagene TRANS-FACTORIAL Multi-Species (XSP2) HepG2 Assay for human Peroxisome Proliferator-activated Receptor gamma (PPARg) (AID 2283829);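 further: actives raise reporter mRNA above DMSO so AC50 reflects PPARg activation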
Sequence of Peroxisome proliferator-activated receptor gamma (Homo sapiens) (P37231 whole entry, looked up, the tested form may be a part): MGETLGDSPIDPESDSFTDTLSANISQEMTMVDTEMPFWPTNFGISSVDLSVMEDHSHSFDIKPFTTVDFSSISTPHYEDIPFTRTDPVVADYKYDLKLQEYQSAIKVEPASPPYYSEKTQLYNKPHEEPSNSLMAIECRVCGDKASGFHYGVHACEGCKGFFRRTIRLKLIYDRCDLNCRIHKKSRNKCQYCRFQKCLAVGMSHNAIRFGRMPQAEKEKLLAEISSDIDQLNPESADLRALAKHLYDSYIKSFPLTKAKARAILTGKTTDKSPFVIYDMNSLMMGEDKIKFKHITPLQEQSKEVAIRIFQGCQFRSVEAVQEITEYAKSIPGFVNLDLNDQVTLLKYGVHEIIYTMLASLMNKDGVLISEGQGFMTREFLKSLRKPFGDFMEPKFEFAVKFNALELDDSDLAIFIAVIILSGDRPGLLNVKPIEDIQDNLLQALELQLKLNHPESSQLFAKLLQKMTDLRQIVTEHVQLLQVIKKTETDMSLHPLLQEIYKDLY
Procedure, shortened: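 HepG2 cells transiently transfected with multiplexed GAL4-UAS reporter units for chimeric NR-Gal4 receptors, dosed 24 h. Reporter mRNA quantified by RT-PCR, 6-FAM labeling, HpaI digestion and capillary electrophoresis; gain-of-signal fitted against DMSO baseline.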

[13] = molecular target: mouse Peroxisome Proliferator-activated Receptor gamma (PPARg), Pparg (gene 19016) (UniProt P37238); assay: ATG_mPPARg_XSP2: Attagene TRANS-FACTORIAL Multi-Species (XSP2) HepG2 Assay for mouse Peroxisome Proliferator-activated Receptor gamma (PPARg) (AID 2283830);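 further: hits are gains in reporter mRNA above DMSO so AC50 marks activation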
Sequence of mouse Peroxisome Proliferator-activated Receptor gamma (PPARg), Pparg (gene 19016) (P37238 whole entry, looked up, the tested form may be a part): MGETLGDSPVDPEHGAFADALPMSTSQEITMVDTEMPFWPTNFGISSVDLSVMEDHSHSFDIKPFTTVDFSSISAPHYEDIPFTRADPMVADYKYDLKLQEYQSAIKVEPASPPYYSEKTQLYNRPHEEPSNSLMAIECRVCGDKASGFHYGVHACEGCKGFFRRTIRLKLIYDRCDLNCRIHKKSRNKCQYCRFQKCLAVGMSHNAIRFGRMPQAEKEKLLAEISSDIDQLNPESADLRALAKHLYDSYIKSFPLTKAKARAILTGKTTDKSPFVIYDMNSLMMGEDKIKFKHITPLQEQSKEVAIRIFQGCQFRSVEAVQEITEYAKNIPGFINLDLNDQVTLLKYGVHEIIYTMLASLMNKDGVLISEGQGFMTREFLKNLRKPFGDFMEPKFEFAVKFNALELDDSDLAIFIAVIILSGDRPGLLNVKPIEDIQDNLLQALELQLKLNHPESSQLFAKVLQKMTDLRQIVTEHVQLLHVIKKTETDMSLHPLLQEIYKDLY
Procedure, shortened: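 Multiplexed TRANS reporter readout: after 24 h chemical exposure of transfected HepG2 cells (with 3 nM 6-alpha-fluorotestosterone, 1.5 nM norgestrel present), RNA reverse-transcribed, amplified, 6-FAM-labelled and resolved by capillary electrophoresis; mouse PPARg-Gal4 induction scored against DMSO.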

[14] = molecular target: Nuclear receptor subfamily 1 group I member 2 (Mus musculus) (UniProt O54915); assay: ATG_mPXR_XSP2: Attagene TRANS-FACTORIAL Multi-Species (XSP1) HepG2 Assay for mouse Pregnane X Receptor (PXR) (AID 2283831)
Sequence of Nuclear receptor subfamily 1 group I member 2 (Mus musculus) (O54915 whole entry, looked up, the tested form may be a part): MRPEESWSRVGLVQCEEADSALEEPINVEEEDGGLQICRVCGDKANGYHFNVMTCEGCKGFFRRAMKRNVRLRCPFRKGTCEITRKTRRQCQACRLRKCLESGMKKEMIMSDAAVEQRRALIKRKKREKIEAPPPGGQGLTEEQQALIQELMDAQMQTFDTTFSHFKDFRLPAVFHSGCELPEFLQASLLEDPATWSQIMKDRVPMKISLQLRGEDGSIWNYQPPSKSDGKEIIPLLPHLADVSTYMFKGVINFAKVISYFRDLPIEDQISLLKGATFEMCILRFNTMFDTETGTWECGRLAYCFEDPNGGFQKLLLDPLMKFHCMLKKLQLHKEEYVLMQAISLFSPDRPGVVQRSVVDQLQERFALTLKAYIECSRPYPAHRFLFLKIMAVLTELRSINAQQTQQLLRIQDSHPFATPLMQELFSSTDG
Procedure, shortened: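 HepG2 cells transiently transfected with GAL4-UAS reporter units expressing chimeric NR-GAL4 proteins; reporter mRNA measured 24 h after dosing by RT-PCR with 6-FAM labelling and capillary electrophoresis, gain of signal relative to DMSO.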

[15] = tested on: zebrafish Peroxisome Proliferator-activated Receptor gamma (PPARg), gene 557037; assay: ATG_zfPPARg_XSP2: Attagene TRANS-FACTORIAL Multi-Species (XSP2) HepG2 Assay for zebrafish Peroxisome Proliferator-activated Receptor gamma (PPARg) (AID 2283833);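 further: actives increase reporter signal over DMSO so AC50 reflects activation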
Procedure, shortened: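 HepG2 cells transiently transfected with GAL4-UAS reporter units expressing a zebrafish PPARg–GAL4 chimera; compound exposure 24 h. Reporter mRNA quantified by RT-PCR with fluorescent labelling and capillary electrophoresis; gain of signal fitted relative to DMSO baseline.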

[16] = ATG_XTT_Cytotoxicity_XSP1: Cytotoxicity Assessment in the Attagene TRANS-FACTORIAL Multi-Species (XSP1) HepG2 Assay (AID 2283810)
Procedure, shortened: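 XTT viability readout taken at 24 hours post-dosing in HepG2 liver cells co-treated with 3 nM 6-alpha-fluorotestosterone. Signal loss relative to DMSO controls reflects cytotoxicity.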

[17] = tested on: turtle Androgen Receptor (AR), gene 101947425; assay: ATG_trAR_XSP2: Attagene TRANS-FACTORIAL Multi-Species (XSP2) HepG2 Assay for turtle Androgen Receptor (AR) (AID 2283815);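 further: reporter mRNA from a Gal4 chimera of turtle AR measured by RT-PCR; potency for gain of reporter signal meaning activation above DMSO baseline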
Procedure, shortened: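 Reporter transcripts were quantified via RT-PCR and capillary electrophoresis and fitted upward against DMSO. Transiently transfected human HepG2 cells carrying NR-Gal4 chimeras were exposed 24 h, with 3 nM 6-alpha-fluorotestosterone plus 1.5 nM norgestrel added.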

[18] = tested on: chicken Androgen Receptor (AR), gene 422165; assay: ATG_chAR_XSP2: Attagene TRANS-FACTORIAL Multi-Species (XSP2) HepG2 Assay for chicken Androgen Receptor (AR) (AID 2283819);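 further: hits raise reporter mRNA above DMSO so potency is for activation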
Procedure, shortened: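 Readout is reporter mRNA induction via RT-PCR/capillary electrophoresis after 24 h chemical exposure, positive direction relative to DMSO. Transiently transfected HepG2 express chimeric chicken AR–GAL4; AR stimulated by 3 nM 6-alpha-fluorotestosterone and 1.5 nM norgestrel.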

[19] = tested on: frog Androgen Receptor (AR), gene 399456; assay: ATG_frAR_XSP2: Attagene TRANS-FACTORIAL Multi-Species (XSP2) HepG2 Assay for frog Androgen Receptor (AR) (AID 2283824);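 further: reporter mRNA from GAL4-UAS units driven by Xenopus AR-Gal4 chimera; actives raise reporter signal above DMSO so AC50 reflects agonist-like induction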
Procedure, shortened: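 Reporter transcript induction, read by RT-PCR with fluorescent capillary electrophoresis, in human liver HepG2 cells carrying an exogenous Xenopus AR-Gal4 fusion and GAL4-driven reporters; chemical exposure 24 hours, activity scored upward against DMSO controls.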

[20] = tested on: zebrafish Androgen Receptor (AR), gene 100005148; assay: ATG_zfAR_XSP2: Attagene TRANS-FACTORIAL Multi-Species (XSP2) HepG2 Assay for zebrafish Androgen Receptor (AR) (AID 2283825);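 further: hits raise reporter mRNA above DMSO so AC50 reflects agonist-type gain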
Procedure, shortened: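 After 24 h compound exposure in medium with 3 nM 6-alpha-fluorotestosterone plus 1.5 nM norgestrel, HepG2 cells carrying zebrafish AR–GAL4 reporter constructs were assessed for reporter mRNA gain by RT-PCR and capillary electrophoresis.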

Measured: AC50

CC(C)C1CCC(Cc2ccc(Cl)cc2)C1(O)Cn1cncn1 (configuration not stated)
inactive: [1] | [2] | [3] | [4] | [5] | [6] | [7] | [8] | [9] | [10] | [11] | [13] | [15]
active: [10] 7.95 µM | [11] 14.3 µM | [12] 3.93 µM | [13] 10.2 µM | [14] 715 nM and 257 nM

O=S(=O)(c1ccc(Cl)cc1)c1ccc(Cl)cc1
inactive: [1] | [3] | [7] | [8] | [11] | [15]
active: [2] 14.4 µM and 15.9 µM | [3] 8.12 µM | [5] 26.6 µM and 37.7 µM | [6] 35.3 µM and 19.3 µM | [8] 26.4 µM | [10] 4.86 µM and 27.8 µM | [11] 28 µM | [12] 11.4 µM and 6.91 µM | [13] 16.3 µM and 26.8 µM | [14] 4.34 µM and 2.83 µM

Oc1c(I)cc(I)cc1I
inactive: [1] | [3] | [5] | [8] | [9] | [14]
active: [6] 2.58 µM | [10] 3.11 µM | [12] 12 µM and 10.4 µM | [13] 18 µM and 14.1 µM | [14] 56.6 µM | [15] 26.1 µM and 23.3 µM

Clc1ccc(C2(Cn3cncn3)CC(Br)CO2)c(Cl)c1 (configuration not stated)
active: [2] 19.8 µM | [6] 3.47 µM | [7] 37.4 µM | [8] 9.65 µM and 5.35 µM | [10] 4.43 µM and 6.56 µM | [11] 28.8 µM | [13] 62.7 µM | [14] 3.32 µM and 1.59 µM
inactive: [1] | [2] | [3] | [4] | [5] | [6] | [7] | [9] | [11] | [12] | [13] | [15]

C[C@]12CCC(=O)C[C@@H]1CC[C@@H]1[C@@H]2CC[C@]2(C)[C@@H](O)CC[C@@H]12
active: [17] 0.0339 µM | [18] 0.198 µM | [19] 0.0457 µM
not listed: [4] | [10] | [11] | [14]
inactive: all other assays above

CC(C)(C)CC(C)(C)c1ccc(O)cc1
active: [2] 5.79 µM | [6] 4.49 µM | [8] 3.4 µM | [11] 4.83 µM
inactive: [16] | [1] | [3] | [7] | [14]

CC(=O)C=C(C)C
inactive: [1] | [2] | [5] | [6] | [7] | [18] | [8] | [20] | [9] | [10] | [12] | [13] | [14] | [15]
active: [7] 46.7 µM | [11] 183 µM
